# Reference: PubChem BioAssay
# Several values for one entry are separate records, joined by “and”; a condition that tells them apart may be missing. Identical values can stand only once. Activity calls are given as the source filed them.
# Tests used:
# [1] = test system: PRMT1 (protein arginine N-methyltransferase 1); test: PRMT1 binders on small-molecule microarrays, primary screen, biochemical, small-molecule microarray, 635 nm fluorescence (AID 1088); settings: small-molecule microarray binding, higher = more signal;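 also: binding of Prmt1 protein to compounds spotted on small-molecule microarray slides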
# [2] = yeast growth modulation, basal conditions, primary screen, YJM789 clinical isolate, OD600, 24 h (AID 1089);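 also: growth of clinical yeast isolate S. cerevisiae YJM 789 seeded 1000 cells per well; test concentration not given here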; settings: S. cerevisiae YJM789 growth, higher = more signal, called active from +8 up or from −8 down
# [3] = fission yeast growth modulation, primary screen, strain 972, OD600, 24 h, no modulator (AID 1090);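 also: basal condition with compound alone and no growth modifier present; test concentration not given here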; settings: S. pombe 972 growth, higher = more signal, called active from +8 up or from −8 down
# [4] = S. cerevisiae growth modulation with rapamycin, primary screen, strain BY4716, OD600, 96 h (AID 1091); settings: higher = more signal, called active from +8 up or from −8 down; also: test concentration not given here
# [5] = target: Torsin-1A-interacting protein 2 (Homo sapiens) (UniProt Q8NFQ8); test: LULL1 binders on small-molecule microarray, primary screen, cell lysate, human LULL1 lysate, 635/667 nm fluorescence (AID 1092); settings: hLULL1 lysate binding, 635 nm fluorescence, higher = more signal;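 also: probe is lysate of COS7 cells overexpressing human LULL1; score merges per-feature 667 nm fluorescence with signal-to-noise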
# [6] = E. coli growth modulation, two-sided OD650, primary screen, E. coli filamentation project, strain DRC41, 24 h (AID 1093); settings: OD650, 24 h, higher = more signal, called active from +8 up or from −8 down;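 also: MC1000 strain lacking acrAB efflux and sulA so SOS filamentation is blocked; test concentration not given here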
# [7] = small-molecule microarray binders of probe aLefty2, primary screen, biochemical, biotinylated probe, 635/667 nm fluorescence (AID 1094); settings: higher = more signal;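 also: score merges spot fluorescence near 667 nm with spot signal-to-noise ratio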
# [8] = test system: Noggin (protein binding on small-molecule microarray); test: Noggin binders on small-molecule microarray, primary screen, biochemical, 635/667 nm fluorescence (AID 1095); settings: 635 nm fluorescence, higher = more signal;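 also: score merges 667 nm feature fluorescence with signal to noise over triplicate slides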
# [9] = target: Neurogenic locus notch homolog protein 3 (Homo sapiens) (UniProt Q9UM47); test: NOTCH3 binders on small-molecule microarray, primary screen, biochemical, 635/667 nm fluorescence (AID 1096); settings: NOTCH3 binding, 635 nm fluorescence, higher = more signal
# [10] = small-molecule microarray binders of probe aEGFR, primary screen, biochemical, biotinylated probe, 635/667 nm fluorescence (AID 1097); settings: higher = more signal;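 also: probe is a biotinylated anti-EGFR antibody binding compounds printed on slides; score combines fluorescence near 667 nm and signal to noise of each spot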
# [11] = test system: Plasmodium falciparum Sir2 (PF13_0152, Sir2A); test: pfSir2 binders on small-molecule microarrays, primary screen, biochemical, small-molecule microarray, 635 nm fluorescence (AID 1098); settings: small-molecule microarray binding, fluorescence 635 nm; higher = more signal;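 also: score merges spot fluorescence intensity with its signal-to-noise ratio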
# [12] = small-molecule microarray binders of probe aDKK1, primary screen, biochemical, biotinylated probe, 635/667 nm fluorescence (AID 1099); settings: higher = more signal;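 also: score merges 667nm spot fluorescence with signal to noise across triplicate slides; reference of the scale not given here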
# [13] = small-molecule microarray binders of probe aCHRDL2, primary screen, biochemical, biotinylated probe, 635/667 nm fluorescence (AID 1100); settings: higher = more signal
# [14] = splicing luciferase reporter signal modulators, primary screen, spliceosome inhibition project, cell-based, HEK293, splice +/- reporter (AID 1101); settings: luminescence, 24 h, higher = more signal, called active from +8 up or from −8 down;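 also: HEK293 cells carrying a splicing-competent luciferase reporter gene; test concentration not given here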
# [15] = target: Fibroblast growth factor 10 (Homo sapiens) (UniProt O15520); test: FGF10 binders on small-molecule microarrays, primary screen, biochemical, small-molecule microarray, 635 nm fluorescence (AID 1102); settings: FGF10 binding, fluorescence 635 nm, higher = more signal
# [16] = test system: glycogen synthase kinase-3 (GSK3A per assay name; protocol says GSK3B); test: GSK3 binders on small-molecule microarrays, primary screen, biochemical, small-molecule microarray, 635 nm fluorescence, GSK3A (AID 1103); settings: small-molecule microarray binding, fluorescence 635 nm; higher = more signal; also: the record names both GSK3A and GSK3B
# [17] = target: Epidermal growth factor receptor (Homo sapiens) (UniProt P00533); test: EGFR binders on small-molecule microarrays, primary screen, biochemical, small-molecule microarray, 635 nm fluorescence (AID 1104); settings: EGFR binding, higher = more signal;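 also: score merges 667 nm emission intensity with spot signal to noise over triplicate slides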
# [18] = target: Follistatin-related protein 3 (Homo sapiens) (UniProt O95633); test: FSTL3 binders on small-molecule microarrays, primary screen, biochemical, small-molecule microarray, 635 nm fluorescence (AID 1105); settings: FSTL3 binding, higher = more signal;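 also: score merges emission near 667 nm and signal to noise per printed spot across three slides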
# [19] = target: Dickkopf-related protein 1 (Homo sapiens) (UniProt O94907); test: DKK1 binders on small-molecule microarrays, primary screen, biochemical, small-molecule microarray, 635 nm fluorescence scan (AID 1106); settings: DKK1 binding, higher = more signal;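 also: score merges emission near 667 nm with signal to noise over three replicate slides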
# [20] = test system: Inhibin beta A chain (activin A); test: INHBA (activin A) binders on microarrays, primary screen, biochemical, small-molecule microarray, 635 nm fluorescence scan (AID 1107); settings: small-molecule microarray binding, higher = more signal;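 also: mouse activin A protein probed at 4.33 µg/mL on printed slides; score merges bound-protein fluorescence near 667 nm with spot signal-to-noise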
# Fibroblast growth factor 10 (Homo sapiens), sequence (O15520 whole entry, looked up): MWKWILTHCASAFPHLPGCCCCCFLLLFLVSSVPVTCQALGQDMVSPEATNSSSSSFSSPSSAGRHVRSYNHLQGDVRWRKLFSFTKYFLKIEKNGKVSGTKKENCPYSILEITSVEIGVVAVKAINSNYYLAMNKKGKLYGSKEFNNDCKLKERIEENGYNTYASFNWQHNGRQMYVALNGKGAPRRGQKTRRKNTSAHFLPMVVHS
# Neurogenic locus notch homolog protein 3 (Homo sapiens), sequence (Q9UM47 whole entry, looked up): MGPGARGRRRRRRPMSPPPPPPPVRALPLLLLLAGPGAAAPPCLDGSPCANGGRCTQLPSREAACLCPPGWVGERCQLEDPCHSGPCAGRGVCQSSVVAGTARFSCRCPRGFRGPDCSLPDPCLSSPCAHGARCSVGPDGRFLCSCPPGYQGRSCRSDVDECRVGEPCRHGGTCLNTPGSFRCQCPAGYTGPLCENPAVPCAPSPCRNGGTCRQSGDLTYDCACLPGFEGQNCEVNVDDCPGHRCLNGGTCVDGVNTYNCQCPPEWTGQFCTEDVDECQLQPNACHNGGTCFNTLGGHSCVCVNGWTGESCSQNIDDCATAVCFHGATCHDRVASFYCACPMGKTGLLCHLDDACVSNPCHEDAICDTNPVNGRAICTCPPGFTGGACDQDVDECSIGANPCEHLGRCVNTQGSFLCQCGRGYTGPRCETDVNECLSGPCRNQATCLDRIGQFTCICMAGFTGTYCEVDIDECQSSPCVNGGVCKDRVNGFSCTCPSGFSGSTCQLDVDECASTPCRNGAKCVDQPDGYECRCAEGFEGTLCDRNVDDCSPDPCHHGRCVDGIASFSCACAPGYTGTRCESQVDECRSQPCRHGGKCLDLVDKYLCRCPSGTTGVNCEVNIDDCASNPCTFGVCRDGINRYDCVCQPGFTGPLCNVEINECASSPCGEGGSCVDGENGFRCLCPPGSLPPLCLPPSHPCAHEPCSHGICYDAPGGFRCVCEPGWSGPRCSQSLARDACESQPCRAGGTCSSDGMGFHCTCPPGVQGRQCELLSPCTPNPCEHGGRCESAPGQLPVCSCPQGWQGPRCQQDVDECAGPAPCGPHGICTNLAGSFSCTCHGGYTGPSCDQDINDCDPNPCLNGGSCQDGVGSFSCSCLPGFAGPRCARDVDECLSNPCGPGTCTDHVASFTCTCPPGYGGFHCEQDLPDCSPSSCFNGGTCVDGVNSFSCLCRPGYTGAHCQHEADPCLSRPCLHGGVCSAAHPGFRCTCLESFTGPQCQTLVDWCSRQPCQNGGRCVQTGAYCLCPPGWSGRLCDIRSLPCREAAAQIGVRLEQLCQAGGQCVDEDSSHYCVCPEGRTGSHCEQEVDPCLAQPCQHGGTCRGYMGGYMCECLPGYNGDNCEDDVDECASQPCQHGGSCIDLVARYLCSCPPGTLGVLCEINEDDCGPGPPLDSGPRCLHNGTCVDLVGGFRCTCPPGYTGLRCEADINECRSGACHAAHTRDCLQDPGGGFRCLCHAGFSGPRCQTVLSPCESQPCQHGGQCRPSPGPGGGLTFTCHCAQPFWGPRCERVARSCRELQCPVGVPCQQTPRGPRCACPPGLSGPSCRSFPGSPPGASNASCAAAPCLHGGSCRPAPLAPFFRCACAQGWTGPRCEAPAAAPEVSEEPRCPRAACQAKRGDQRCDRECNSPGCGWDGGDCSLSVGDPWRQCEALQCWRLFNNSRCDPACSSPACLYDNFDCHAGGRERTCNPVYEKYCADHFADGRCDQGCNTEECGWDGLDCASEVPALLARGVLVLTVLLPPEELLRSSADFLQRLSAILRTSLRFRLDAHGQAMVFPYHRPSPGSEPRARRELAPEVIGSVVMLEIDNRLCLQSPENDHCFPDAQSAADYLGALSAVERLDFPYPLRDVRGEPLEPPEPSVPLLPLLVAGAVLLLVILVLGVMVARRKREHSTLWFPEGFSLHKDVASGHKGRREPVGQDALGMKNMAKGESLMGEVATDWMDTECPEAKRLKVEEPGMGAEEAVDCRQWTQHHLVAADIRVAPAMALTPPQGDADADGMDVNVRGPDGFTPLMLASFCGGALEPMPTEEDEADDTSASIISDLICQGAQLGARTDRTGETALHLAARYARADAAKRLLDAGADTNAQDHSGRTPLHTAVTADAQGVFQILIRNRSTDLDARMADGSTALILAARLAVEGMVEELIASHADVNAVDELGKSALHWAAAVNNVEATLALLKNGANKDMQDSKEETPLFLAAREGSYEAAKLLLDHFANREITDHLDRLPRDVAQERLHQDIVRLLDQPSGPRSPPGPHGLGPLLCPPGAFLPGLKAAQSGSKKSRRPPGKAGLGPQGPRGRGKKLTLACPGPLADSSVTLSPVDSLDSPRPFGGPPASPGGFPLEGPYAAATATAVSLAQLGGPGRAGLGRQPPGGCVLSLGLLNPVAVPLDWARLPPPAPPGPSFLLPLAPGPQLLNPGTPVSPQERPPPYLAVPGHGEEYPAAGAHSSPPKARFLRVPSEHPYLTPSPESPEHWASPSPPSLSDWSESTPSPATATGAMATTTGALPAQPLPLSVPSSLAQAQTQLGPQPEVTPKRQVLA
# Follistatin-related protein 3 (Homo sapiens), sequence (O95633 whole entry, looked up): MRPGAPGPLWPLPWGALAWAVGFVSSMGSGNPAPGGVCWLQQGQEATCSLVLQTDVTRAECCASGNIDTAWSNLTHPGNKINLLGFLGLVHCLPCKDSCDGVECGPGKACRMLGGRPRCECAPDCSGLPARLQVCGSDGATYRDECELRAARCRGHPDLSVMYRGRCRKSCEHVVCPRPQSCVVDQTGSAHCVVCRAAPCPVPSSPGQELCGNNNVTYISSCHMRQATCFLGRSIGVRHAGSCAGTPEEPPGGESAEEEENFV
# Dickkopf-related protein 1 (Homo sapiens), sequence (O94907 whole entry, looked up): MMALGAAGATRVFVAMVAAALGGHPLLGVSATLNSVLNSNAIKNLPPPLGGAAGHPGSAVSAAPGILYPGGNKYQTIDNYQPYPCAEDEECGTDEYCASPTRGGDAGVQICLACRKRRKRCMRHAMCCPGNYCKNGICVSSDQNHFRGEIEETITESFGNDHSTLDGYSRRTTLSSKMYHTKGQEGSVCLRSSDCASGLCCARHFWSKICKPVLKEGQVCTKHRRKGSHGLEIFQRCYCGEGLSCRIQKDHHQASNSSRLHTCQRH
# Epidermal growth factor receptor (Homo sapiens), sequence (P00533 whole entry, looked up): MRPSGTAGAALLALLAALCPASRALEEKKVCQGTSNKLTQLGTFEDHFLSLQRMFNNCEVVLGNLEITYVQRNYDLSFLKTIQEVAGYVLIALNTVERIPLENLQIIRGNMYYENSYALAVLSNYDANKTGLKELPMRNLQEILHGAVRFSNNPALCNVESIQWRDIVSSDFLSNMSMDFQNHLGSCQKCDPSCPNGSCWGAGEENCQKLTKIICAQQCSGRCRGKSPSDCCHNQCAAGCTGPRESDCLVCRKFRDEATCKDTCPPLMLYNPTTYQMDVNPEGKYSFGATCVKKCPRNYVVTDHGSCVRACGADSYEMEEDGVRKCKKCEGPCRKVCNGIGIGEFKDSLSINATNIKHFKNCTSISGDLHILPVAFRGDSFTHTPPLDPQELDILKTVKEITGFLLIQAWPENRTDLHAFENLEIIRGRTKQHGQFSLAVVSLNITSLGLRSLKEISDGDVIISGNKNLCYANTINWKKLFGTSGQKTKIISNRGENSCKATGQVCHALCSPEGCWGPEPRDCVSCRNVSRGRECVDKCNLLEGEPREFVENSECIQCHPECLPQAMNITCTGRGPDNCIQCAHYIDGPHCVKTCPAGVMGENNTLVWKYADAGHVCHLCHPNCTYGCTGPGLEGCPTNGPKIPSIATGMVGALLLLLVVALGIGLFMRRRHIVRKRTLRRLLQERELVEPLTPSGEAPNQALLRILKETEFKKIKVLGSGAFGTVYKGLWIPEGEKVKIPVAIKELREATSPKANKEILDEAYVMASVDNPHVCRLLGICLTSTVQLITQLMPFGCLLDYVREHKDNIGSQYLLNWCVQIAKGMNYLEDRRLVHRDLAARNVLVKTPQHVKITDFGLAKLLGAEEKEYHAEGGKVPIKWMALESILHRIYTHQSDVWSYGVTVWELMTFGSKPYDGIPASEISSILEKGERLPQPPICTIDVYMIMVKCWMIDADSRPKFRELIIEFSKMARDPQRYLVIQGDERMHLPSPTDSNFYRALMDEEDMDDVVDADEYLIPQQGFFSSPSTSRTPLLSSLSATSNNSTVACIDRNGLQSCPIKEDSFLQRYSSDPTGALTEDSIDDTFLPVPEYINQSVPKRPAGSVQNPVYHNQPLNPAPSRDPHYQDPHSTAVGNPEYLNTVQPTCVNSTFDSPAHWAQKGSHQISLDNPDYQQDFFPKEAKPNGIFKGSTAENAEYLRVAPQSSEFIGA
# Torsin-1A-interacting protein 2 (Homo sapiens), sequence (Q8NFQ8 whole entry, looked up): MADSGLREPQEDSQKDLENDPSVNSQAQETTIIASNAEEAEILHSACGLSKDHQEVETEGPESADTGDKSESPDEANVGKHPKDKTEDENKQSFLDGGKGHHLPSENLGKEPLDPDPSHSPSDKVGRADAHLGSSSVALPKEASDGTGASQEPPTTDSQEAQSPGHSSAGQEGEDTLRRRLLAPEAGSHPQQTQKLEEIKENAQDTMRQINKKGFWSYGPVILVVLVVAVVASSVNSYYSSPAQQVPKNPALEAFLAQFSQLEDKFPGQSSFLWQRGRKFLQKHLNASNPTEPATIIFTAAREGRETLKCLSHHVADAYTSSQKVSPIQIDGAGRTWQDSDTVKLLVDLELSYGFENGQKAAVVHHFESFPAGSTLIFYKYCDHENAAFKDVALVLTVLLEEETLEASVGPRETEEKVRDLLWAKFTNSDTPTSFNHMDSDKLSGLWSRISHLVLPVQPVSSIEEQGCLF
Compound,composite z-score [1],z-score [2],z-score [3],z-score [4],composite z-score [5],z-score [6],composite z-score [7],composite z-score [8],composite z-score [9],composite z-score [10],composite z-score [11],composite z-score [12],composite z-score [13],z-score [14],composite z-score [15],composite z-score [16],composite z-score [17],composite z-score [18],composite z-score [19],composite z-score [20]
C=CCN(CCCCC)C(=O)C(c1cccs1)N(C(=O)/C=C\C(=O)O)c1ccc(CCO)cc1 (stereo not given),0.275 and -0.0988,0.472 (inactive) and 0.0638 (inactive),-0.265 (inactive) and 0.206 (inactive),0.499 (inactive) and 0.494 (inactive),1.64 and 0.636,0.295 (inactive) and -0.109 (inactive),-0.254 and -0.0927,-1.9 and -1.27,-1.01 and -1.02,-0.309 and -0.313,0.274 and 0.158,-0.273 and -0.247,0.748 and 0.789,0.748 (inactive) and 0.709 (inactive),-1.8 and -1.08,-1.01 and -0.785,-1.79 and -1.62,-1.87 and -1.55,-2.83 and -1.55,-2.66 and -1.26
C=CCN(Cc1ccccc1)C(=O)C1N(c2ccc(CCO)cc2)C(=O)C2C(C(=O)O)C3C=CC21O3 (stereo not given),-1.64 and -0.655,0.774 (inactive) and -0.721 (inactive),-0.455 (inactive) and 0.116 (inactive),0.599 (inactive) and -1.29 (inactive),-0.933 and -1.02,1.12 (inactive) and 2.04 (inactive),0.0395 and 0.0834,-2.88 and -1.99,-1.35 and -1.12,-0.418 and -0.305,0.808 and 1.9,0.433 and -0.26,1.08 and 1.01,-0.426 (inactive) and -0.139 (inactive),-1.98 and -2.13,-1.13 and -1,-1.69 and -2.44,-3.03 and -1.19,-2.7 and -3.74,-3.78 and -3.04
